According to PubChem BioAssay:
Unmarked numbers belong to inactive results. The source made the active and inactive calls. Cut-off read from the data, not from the text of the source, unless noted: active = inhibition above about 44%; inactive = the rest.

Legend:
[1] = StAR promoter reporter inhibitors, counter-screen for LRH-1 inverse agonist project, cell-based, luminescence, high throughput (AID 651611; in the data active = inhibition above about 28%); settings: StAR promoter luciferase reporter counterscreen, at 3.6 µM, hits give high values
[2] = biological target: Nuclear receptor subfamily 5 group A member 2 (Homo sapiens) (UniProt O00482); assay: NR5A2 activity suppression in reporter cells – cell-based, luminescence, confirmation (AID 651613; in the data active = inhibition above about 42%;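 note: HEK293T cells co-transfected with LRH-1 and StAR promoter luciferase reporter; 0% = vehicle wells and 100% = parental cells lacking receptor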); settings: cell-based LRH-1 luciferase reporter, inverse agonism; at 3.6 µM; hits give high values
Nuclear receptor subfamily 5 group A member 2 (Homo sapiens), sequence (O00482 whole entry, looked up): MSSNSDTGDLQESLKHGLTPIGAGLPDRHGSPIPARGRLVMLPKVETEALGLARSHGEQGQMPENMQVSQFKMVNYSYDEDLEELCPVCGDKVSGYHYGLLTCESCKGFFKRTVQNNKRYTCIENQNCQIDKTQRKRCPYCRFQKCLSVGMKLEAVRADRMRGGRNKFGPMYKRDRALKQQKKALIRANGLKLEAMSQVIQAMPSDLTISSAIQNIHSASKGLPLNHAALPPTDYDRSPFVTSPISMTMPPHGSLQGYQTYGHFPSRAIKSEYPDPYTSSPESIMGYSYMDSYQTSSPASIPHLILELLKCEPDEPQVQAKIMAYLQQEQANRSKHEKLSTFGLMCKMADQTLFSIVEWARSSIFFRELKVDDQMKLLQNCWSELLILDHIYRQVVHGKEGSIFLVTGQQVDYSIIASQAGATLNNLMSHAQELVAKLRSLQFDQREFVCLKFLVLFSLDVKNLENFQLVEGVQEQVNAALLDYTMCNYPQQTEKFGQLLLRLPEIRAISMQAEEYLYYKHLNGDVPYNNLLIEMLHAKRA

[3] = biological target: Steroidogenic factor 1 (Homo sapiens) (UniProt Q13285); assay: inverse agonism at SF1 nuclear receptor – cell-based, luminescence, high throughput, counter-screen for LRH-1 inverse agonist project (AID 651614); settings: cell-based SF1 luciferase reporter, at 3.6 µM, hits give high values;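 note: cells cotransfected with StAR promoter reporter and SF1 expression vector; 0% = vehicle on cells with receptor and 100% = vehicle on cells lacking receptor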
Steroidogenic factor 1 (Homo sapiens), sequence (Q13285 whole entry, looked up, the tested form may be a part): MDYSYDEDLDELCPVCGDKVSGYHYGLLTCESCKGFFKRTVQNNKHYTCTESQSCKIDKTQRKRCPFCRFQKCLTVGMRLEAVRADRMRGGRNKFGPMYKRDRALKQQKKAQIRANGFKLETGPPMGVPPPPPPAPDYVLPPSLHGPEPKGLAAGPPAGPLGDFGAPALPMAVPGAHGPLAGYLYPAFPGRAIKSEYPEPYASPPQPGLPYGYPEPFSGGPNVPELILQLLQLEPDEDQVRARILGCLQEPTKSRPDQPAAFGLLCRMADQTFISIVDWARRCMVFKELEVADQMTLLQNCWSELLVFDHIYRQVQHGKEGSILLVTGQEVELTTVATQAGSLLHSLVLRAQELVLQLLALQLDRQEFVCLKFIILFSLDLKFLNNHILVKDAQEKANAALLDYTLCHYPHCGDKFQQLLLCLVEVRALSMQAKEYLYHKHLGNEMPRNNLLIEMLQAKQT

[4] = compounds suppressing VP16-driven luciferase signal – cell-based, luminescence, high throughput, counter-screen for LRH-1 inverse agonist project (AID 651615; in the data active = inhibition above about 33%); settings: Gal4-VP16 luciferase reporter cells, at 3.6 µM, hits give high values
[5] = test system: transactivating tegument protein VP16 (Human herpesvirus 1); assay: compounds suppressing VP16-driven luciferase signal – cell-based, luminescence, single concentration, counter-screen for SRC2 inhibitor project (AID 652007; in the data active = inhibition above about 36%); settings: cell-based VP16 transactivation luciferase reporter, at 8.9 µM, hits give high values
[6] = biological target: Nuclear receptor coactivator 2 (Homo sapiens) (UniProt Q15596); assay: inhibition of GAL4-SRC2 driven luciferase expression – cell-based, luminescence, HEK293, triplicate, confirmation (AID 652008;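 active = mean inhibition above 46.5%, the solvent-only control mean plus 3 SD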;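 note: 0% = DMSO-treated cells and 100% = Gossypol at 36 µM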); settings: HEK293 GAL4-SRC2 luciferase reporter, at 8.9 µM, hits give high values
Nuclear receptor coactivator 2 (Homo sapiens), sequence (Q15596 whole entry, looked up, the tested form may be a part): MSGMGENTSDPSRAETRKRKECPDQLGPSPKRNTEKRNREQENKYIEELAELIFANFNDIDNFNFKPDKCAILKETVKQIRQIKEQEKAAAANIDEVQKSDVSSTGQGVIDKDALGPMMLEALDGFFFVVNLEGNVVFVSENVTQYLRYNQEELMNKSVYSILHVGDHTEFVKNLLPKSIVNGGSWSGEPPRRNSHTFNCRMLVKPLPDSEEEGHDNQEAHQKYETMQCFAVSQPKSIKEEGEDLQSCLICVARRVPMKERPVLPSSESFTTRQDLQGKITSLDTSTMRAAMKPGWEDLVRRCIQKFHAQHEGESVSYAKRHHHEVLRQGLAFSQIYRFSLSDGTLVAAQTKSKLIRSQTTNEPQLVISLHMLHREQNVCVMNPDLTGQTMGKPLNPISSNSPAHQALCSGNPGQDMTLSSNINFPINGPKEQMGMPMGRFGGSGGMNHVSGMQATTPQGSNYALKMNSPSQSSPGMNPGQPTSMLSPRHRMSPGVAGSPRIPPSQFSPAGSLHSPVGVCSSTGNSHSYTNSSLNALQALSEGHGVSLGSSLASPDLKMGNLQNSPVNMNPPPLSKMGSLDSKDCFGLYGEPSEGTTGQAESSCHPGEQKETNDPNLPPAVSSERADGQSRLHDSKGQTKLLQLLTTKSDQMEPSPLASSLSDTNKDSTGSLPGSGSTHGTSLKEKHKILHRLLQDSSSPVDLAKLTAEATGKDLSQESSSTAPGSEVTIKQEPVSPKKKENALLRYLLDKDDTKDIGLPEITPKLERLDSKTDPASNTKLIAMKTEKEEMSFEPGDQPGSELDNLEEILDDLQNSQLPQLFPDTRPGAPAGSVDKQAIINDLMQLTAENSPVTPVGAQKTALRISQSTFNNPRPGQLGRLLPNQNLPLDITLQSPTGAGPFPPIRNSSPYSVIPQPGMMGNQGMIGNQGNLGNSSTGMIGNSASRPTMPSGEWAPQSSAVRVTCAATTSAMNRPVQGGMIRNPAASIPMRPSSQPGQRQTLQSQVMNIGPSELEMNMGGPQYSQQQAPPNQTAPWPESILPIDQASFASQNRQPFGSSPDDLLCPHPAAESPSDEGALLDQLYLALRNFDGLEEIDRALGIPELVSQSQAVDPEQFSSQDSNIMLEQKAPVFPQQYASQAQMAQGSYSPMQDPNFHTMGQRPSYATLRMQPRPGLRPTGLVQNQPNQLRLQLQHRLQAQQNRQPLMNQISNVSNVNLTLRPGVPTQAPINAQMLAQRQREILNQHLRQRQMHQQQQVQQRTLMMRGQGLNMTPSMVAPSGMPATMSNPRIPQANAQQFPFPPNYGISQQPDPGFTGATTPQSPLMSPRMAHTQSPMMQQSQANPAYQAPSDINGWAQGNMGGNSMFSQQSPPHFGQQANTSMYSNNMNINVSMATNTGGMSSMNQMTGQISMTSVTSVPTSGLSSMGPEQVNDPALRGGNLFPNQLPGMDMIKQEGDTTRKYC

SMILES | inhibition [1] | inhibition [2] | inhibition [3] | inhibition [4] | inhibition [5] | inhibition [6]
CN1CCN(c2ccccc2NC(=O)c2ccc(-c3cccc([N+](=O)[O-])c3)o2)CC1 | 11.9% | 42.9% (active) | 49.6% (active) | 2.32% |  | 
CCN1C(=O)c2cccc3c(N)ccc1c23 | 33.4% (active) | 58.6% (active) | 46% (active) | -37.8% |  | 
CS(=O)(=O)c1ccc2nc(NC(=O)C3CC(=O)N(c4ccccc4)C3)sc2c1 (centres undefined) | 29.6% (active) | 60.4% (active) | 55.9% (active) | 11.3% |  | 
Cc1ccnc2c1ccc1cccnc12 | 82.7% (active) | 108% (active) | 67.4% (active) | 65.5% (active) | -9.35% | 29%
CCC1CCCCN1C(=O)c1ccc([N+](=O)[O-])o1 (centres undefined) | 0.98% | 47.5% (active) | 46.7% (active) | 3.65% |  | 
O=C(CCl)N(c1ccc(Cl)cc1)c1c[nH]c2ccccc12 | 25.4% | 67.1% (active) | 58% (active) | 30.4% |  | 
CC(C)(C)C(=O)N1CCN(c2ccc(NC(=O)c3ccc([N+](=O)[O-])o3)cc2)CC1 | 11.1% | 59.7% (active) | 68.6% (active) | -12.6% |  | 
O=C(NCc1cccnc1)c1cccc2c1C(=O)N(C1CCCCC1)C2 | 12.8% | 48.5% (active) | 51.5% (active) | -8.24% |  | 
CC(Cl)C(=O)Nc1ncc(C(F)(F)F)cc1Cl (centres undefined) | 13.3% | 58.9% (active) | 51.3% (active) | -7.63% |  | 
Cc1ccc(-n2nnnc2-c2ccccc2Br)cc1 | 7.41% | 57.2% (active) | 52% (active) | 4.92% |  | 
Cc1ccc2[nH]c(C)c(/C=C/c3cc[n+](C)cc3)c2c1 | 39.2% (active) | 77.4% (active) | 67.3% (active) | 67.8% (active) |  | 
O=[N+]([O-])c1ccc(/C=N/Nc2ccnc3cc(Cl)ccc23)o1 | -10.6% | 44% (active) | 40% | -10.5% |  | 
Cn1cnc([N+](=O)[O-])c1Oc1ccc2ccccc2c1 | 38.9% (active) | 55.3% (active) | 54.8% (active) | 10.8% | 11.9% | 19.6%
C=CCNC(=S)N/N=C(\C)c1ccccn1 | 89.3% (active) | 95.5% (active) | 88.6% (active) | 54.8% (active) |  | 
Cc1onc(-c2ccccc2Cl)c1-c1nc(-c2ccncc2)no1 | 7.38% | 58.1% (active) | 52.9% (active) | 18.2% |  | 
CC(NC(=O)c1ccco1)C(c1cccs1)N1CCN(c2ccccc2F)CC1 (centres undefined) | 3.57% | 49.3% (active) | 42.6% | 13% |  | 
Brc1ccc2ncnc(NCc3ccccc3)c2c1 | 30.5% (active) | 72.4% (active) | 59.9% (active) | 80.8% (active) | 21.7% | 54.5% (active)
COCCn1c(SCC(=O)Nc2ccc(C(C)=O)cc2)nnc1-c1ccco1 | 14.8% | 43.4% (active) | 37.4% | -1.99% |  | 
CCN(CC)c1nc(-c2ccccn2)nc(-c2ccccc2)c1C#N | 11.5% | 53.4% (active) | 55.7% (active) | 13.6% |  | 
CCOc1ccc(CCNC(=O)COC(=O)/C=C/c2ccc(OC(F)F)c(OC)c2)cc1OCC | 12.5% | 51.5% (active) | 47.1% (active) | -3.71% |  | 
Cc1onc(-c2c(F)cccc2Cl)c1C(=O)O/N=C(\N)c1ccc([N+](=O)[O-])o1 | 11.6% | 70.9% (active) | 60.4% (active) | -7.18% |  | 
CCCc1cc(=O)oc2cc3occ(C)c3cc12 | -0.89% | 42.1% (active) | 37.8% | 1.16% |  | 
Cc1cc(C)n2c(Nc3ccc4c(c3)OCCO4)c(-c3cc4ccccc4o3)nc2n1 | -27.7% | -26.8% | -6.96% | 0.38% | -60.9% | -12.5%
COC(=O)c1ccc(NC(=O)CSc2nn3c(=O)c(C)nnc3s2)cc1 | 5.82% | 61.3% (active) | 56.4% (active) | -11.6% |  | 
